This is a sample that favours compounds with a hit; in the whole collection about 21% have one here.
Shiga inhibitor – A qHTS for Small Molecule Inhibitors of Shiga Toxin; Vero cells, Shiga toxin protein synthesis inhibition reporter; inhibition, % at 38.7 µM; 290,000 tested, 9.2% active; in the data active = inhibition mostly above about 28%, no sharp cut-off; inactive = mostly below about 43%
CHX counter – Cycloheximide Counterscreen for Small Molecule Inhibitors of Shiga Toxin; AID 2314, 2010; cell reporter, cycloheximide protein synthesis inhibition counterscreen; 300,000 tested, 12% active; max response, %; in the data active = max response mostly above about 13%, no sharp cut-off; inactive = mostly below about 14%; note: read at 38.3 µM for the half of the compounds with a filed dose
Pf growth 96h – Primary qHTS for delayed death inhibitors of the malarial parasite plastid, 96 hour incubation | Potency, µM (titrated, usually from 28.7 µM), actives largely listed as inhibitors | 320,000 tested, 6.9% active | AID 504834, 2011 | P. falciparum luciferase reporter growth, 96 h
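Two parasite generations (96 h, 37 C, 5% CO2) of compound exposure in infected erythrocytes (0.05% parasitemia, 2% hematocrit). Luciferase-reporter P. falciparum; decreased luminescence indicates inhibited growth, aimed at apicoplast-acting delayed death.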
Pf growth 48h – Primary qHTS for delayed death inhibitors of the malarial parasite plastid, 48 hour incubation; P. falciparum luciferase growth in erythrocytes, 48 h; Potency, µM (highest dose often 28.7 µM), hits mostly inhibitors; 310,000 tested, 5.9% active; AID 504832, 2011
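Erythrocytes infected with P. falciparum carrying an integrated firefly luciferase reporter (2% hematocrit, 0.1% parasitemia final) were exposed to compounds in RPMI 1640 with 0.5% Albumax at 37 C, 5% CO2. Growth inhibition was scored as reduced luminescence.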
NS1 inh – qHTS Assay for Inhibitors of Influenza NS1 Protein Function; Potency, µM (series often up to 46.1 µM); AID 2326, 2010; 270,000 tested, 0.4% active; calls by dose curve; note: actives are rising curves; nearly all actives have a fitted effect of over 50% in size
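A cell-based growth assay was used: compounds that relieve NS1-induced slow growth of budding yeast raise OD600. Assay medium was yeast nitrogen base with ammonium sulphate and -URA supplement, pH 6.0, with 2% galactose.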
Giardia FBPA inh – qHTS Assay for Inhibitors of Fructose-1,6-bisphosphate Aldolase from Giardia Lamblia | A8B2U2 | purified Giardia FBPA | Potency, µM (titrated, usually from 59.6 µM), most hits filed as inhibitors | 290,000 tested, 0.71% active | AID 2451, 2010; note: nearly all actives have a fitted effect of over 55% in size
Target sequence (A8B2U2 whole entry, looked up): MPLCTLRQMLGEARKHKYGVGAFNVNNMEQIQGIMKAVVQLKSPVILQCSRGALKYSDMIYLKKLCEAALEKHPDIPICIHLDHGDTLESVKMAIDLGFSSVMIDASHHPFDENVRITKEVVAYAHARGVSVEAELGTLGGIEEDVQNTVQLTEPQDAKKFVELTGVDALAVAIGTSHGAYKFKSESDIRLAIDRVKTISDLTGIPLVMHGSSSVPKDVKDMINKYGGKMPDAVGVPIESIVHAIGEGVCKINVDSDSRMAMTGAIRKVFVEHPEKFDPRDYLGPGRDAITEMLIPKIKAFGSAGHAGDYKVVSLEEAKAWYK
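40 nM FBPA preincubated 10 min at RT with compound (up to 57.5 uM final), then substrate plus GAPDH/TPI/NAD/arsenate coupling and diaphorase/resazurin added. Fluorescence read after 20 min at RT, 525/598 nm.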
A number is an active result; 0 = inactive; ? = inconclusive; - = no result shown; ! = not confirmed by another sample; [ ] = another dose, or the depositor's remark. Unless noted, calls come from the whole dose curve; as a rule, active = well fitted curve in the direction sought with a large enough effect; inconclusive = small, poorly fitted or top-dose-only effect, or another doubt; inactive = no such curve, though single readings can be large; an effect the other way counts as inactive or inconclusive.

SMILES | Shiga inhibitor | CHX counter | Pf growth 96h | Pf growth 48h | NS1 inh | Giardia FBPA inh
Nc1nonc1-n1nnc(C(=O)N/N=C/c2ccccc2Cl)c1-c1ccc2c(c1)OCO2 | 0 | 0 | 0.657µM | 2.94µM | 0 | -
CCCOC(=O)/C(=C\c1ccc([N+](=O)[O-])o1)NC(=O)c1ccccc1 | 0 | 0 | 0.41µM | ? | 0 | 0
Cc1ccc(NC(=O)c2ccc3c(c2)C(=O)N(c2cc(C)ccc2C)C3=O)nc1 | 68 | 29 | 0 | 0 | 0 | 0
Cc1cc(C)n(C(=O)c2c([N+](=O)[O-])c(C)nn2C)n1 | 0 | 0 | 0 | 0 | 0 | 0
Cc1ccccc1C(=O)Nc1ccnn1C1CCN(CCCc2ccccc2)CC1 | 0 | 0 | 15µM | ? | 0 | -
COc1ccc(NC(=O)CC2C(=O)N(c3ccc(Cl)cc3)C(=S)N2NC(=O)c2cccc(F)c2)cc1 (stereo not given) | 0 | 16.4 | 0 | 0 | 0 | 0
O=C(c1cnccn1)N1CCCC(N2CCN(c3cccc(Cl)c3)CC2)C1 (stereo not given) | 0 | 0 | 0 | 0 | 0 | -
COc1cccc(-n2nnc3c(=O)n(Cc4cccc(C)c4)cnc32)c1 | 0 | 23.9 | 0 | 0 | 0 | 0
Cc1csc(Nc2ccccc2)[n+]1C | 0 | 36 | 0 | 0 | - | 0
COc1ccc(/C(N)=N/OC(=O)c2ccco2)cc1OC | 113 | 39 | ? | 0 | - | 0
COc1cc(NC(=O)c2ccc(-c3cccc([N+](=O)[O-])c3)o2)ccc1NC(=O)C(C)C | 0 | 0 | 0 | 10µM | 0 | 0
O=C(COC(=O)COc1ccccc1)NC12CC3CC(CC(C3)C1)C2 | - | - | 0 | 0 | - | -
Cc1ccsc1/C=N/NC(=O)c1nnn(-c2nonc2N)c1-c1ccc2c(c1)OCO2 | 0 | 0 | 0.131µM | 3.29µM | 0 | -
COc1ccc(NC(=O)CC2C(=O)N(c3ccc(Cl)cc3)C(=S)N2CCc2ccccn2)cc1 (stereo not given) | 0 | 0 | ? | ? | 0 | 0
CC(NCc1cccs1)c1ccccc1 (stereo not given) | 0 | 0 | 12µM | 0 | 0 | 0
S=C(Nc1ccc(Cl)cc1)NC1CC2CCC(C1)N2Cc1ccccc1 (stereo not given) | 0 | 0 | 0 | 3.3µM | 0 | 0
Cc1cc(CNC(=O)[C@@H]2C[C@H]2[C@@H](NP(=O)(c2ccccc2)c2ccccc2)c2ccccc2)nn1C | - | - | - | - | - | 0
Cc1ccc(NC(=O)NC(=O)N(C(C)C)S(C)(=O)=O)nc1 | 0 | 14 | 0 | 0 | 0 | 0
COCCOC(=O)/C(=C/c1ccc(OC(=O)c2ccccc2)cc1)C(C)=O | 0 | 0 | 0 | 0 | 0 | 0
COC(=O)CN1C(=S)N(c2ccc(F)cc2)C(=O)C1CC(=O)Nc1ccc(F)cc1 (stereo not given) | 0 | 0 | ? | 10.4µM | 0 | 0
O=C(Nc1ccc2oc(=O)ccc2c1)c1ccc(-c2ccc(Cl)cc2)o1 | 0 | 0 | ? | 0 | 0 | 0
CCOc1ccc(NC(=O)CC2C(=O)N(c3ccc(OC)cc3)C(=O)N2CCc2ccc(OC)c(OC)c2)cc1 (stereo not given) | 0 | 0 | 0 | ? | - | 0
O=C(NCc1n[nH]c(=S)n1-c1ccccc1)c1ccco1 | 0 | 0 | 0 | 0 | 0 | 0
Cc1ccc(-c2c(C(=O)N/N=C/c3ccc4c(c3)OCO4)nnn2-c2nonc2N)cc1 | 0 | 0 | ? | ? | 0 | 0
O=C(NC(Cc1ccccc1)C(=O)O)/C(=C\c1ccc(F)cc1)NC(=O)c1ccco1 (stereo not given) | 0 | 0 | 0 | 0 | 0 | 0
SMILES | Shiga inhibitor | CHX counter | Pf growth 96h | Pf growth 48h | NS1 inh | Giardia FBPA inh
O=C1CCC(C(=O)Nc2cccc(Oc3ccccc3)c2)=NN1 | 0 | 15 | ? | 0 | - | 0
CCCCN(CCCNc1ncnc2nc[nH]c12)c1ccccc1 | 0 | 0 | 12µM | ? | 0 | 0
O=C(Oc1ccc(/C=N/Nc2ccccc2)cc1)c1ccccc1 | 75.1 | 21.7 | 0 | ? | 0 | 0
Cc1ccc(CN2CCC(n3nccc3NC(=O)c3ccccc3C)CC2)o1 | 0 | 0 | 2.1µM | 0 | 0 | 0
Cc1ccc(NC(=O)C2=NNC(=O)CC2)cc1F | 60 | 35 | 0 | 0 | 0 | 0
CC(Cc1cccs1)NCc1ccccc1 (stereo not given) | 0 | 0 | 0 | 0 | - | 0
O=C(NC(Cc1ccccc1)C(=O)O)/C(=C/c1ccccc1)NC(=O)c1ccco1 (stereo not given) | 0 | 0 | 5.22µM | 0 | ? | 0
Cn1cnnc1SCC(=O)N/N=C/c1ccc(OCC(N)=O)cc1 | 0 | 0 | 0 | 0 | 0 | 0
COc1ccc2c(c1OC)C(=O)O[C@@H]2[C@H]1c2cc3c(cc2CCN1C)OCO3 | - | - | 0 | ? | - | -
CCOC(=O)c1nnn(-c2nonc2N)c1-c1ccc(Br)cc1 | 0 | 0 | 0 | ? | - | 0
Cc1cccc(OCC(=O)N2CCN(c3nnc(-c4ccccc4)c4ccccc34)CC2)c1 | 0 | 0 | ? | ? | 0 | 0
CCCCN(CC)S(=O)(=O)c1ccc(C(=O)N(CCCN(C)C)c2nc3cc(C)cc(C)c3s2)cc1 | 0 | 0 | 0 | ? | - | 0
Cc1cc(OC(=O)c2ccc(S(=O)(=O)N3CCOCC3)cc2)c([N+](=O)[O-])c(=O)[nH]1 | 0 | 0 | ? | 0 | - | 0
O=C(O)c1cccc(C(=O)O)n1 | 0 | 0 | - | 0 | 0 | 28µM
CCOC(=O)c1ccc(N2C(=O)C(CC(=O)NC)N(CCc3ccc(OC)c(OC)c3)C2=S)cc1 (stereo not given) | 0 | 0 | 0 | 13.1µM | 0 | 0
CCOC(=O)[C@@H]1[C@H]2COc3ccc(Br)cc3[C@H]2N2C(=O)N(c3ccc(F)cc3)C(=O)[C@@]12C | 0 | 0 | ? | 5.9µM | 0 | 0
O=C1[C@H]2CCn3c(=O)n(-c4ccccc4)c(=O)n3[C@H]2[C@H](O)[C@H]2O[C@@H]12 | - | - | - | - | - | 0[12.9 µM]
COc1ccc(NC(=O)CNc2cccc(S(=O)(=O)N3CCCCCC3)c2)c([N+](=O)[O-])c1 | - | - | 0 | 0 | - | -
c1ccc(CCNc2ncnc3nc[nH]c23)cc1 | 45 | 38 | 0 | 0 | 0 | 0
Cc1ccc(NC(=O)c2ccc(F)cc2)nc1 | 0 | 0 | 5.2µM | 0 | 0 | 0
O=C(NCC(c1ccccc1Cl)N1CCCC1)c1ccc(N2CCCC2=O)cc1 (stereo not given) | - | - | 0 | ? | - | -
O=C(c1ccc(CNS(=O)(=O)c2ccc(Br)cc2)cc1)N1CCCCC1 | 0 | 0 | ? | 0 | 0 | 0
Cc1ccc2[nH]c3c(NCc4ccco4)ncnc3c2c1 | 87 | 19 | ? | ? | 0 | 0
CCNC(=O)CC1C(=O)N(c2ccc(F)cc2)C(=O)N1Cc1ccc(OC)cc1 (stereo not given) | 0 | 0 | 0 | 0 | 0 | 0
COc1ccc(NC(=O)CC2C(=O)N(c3ccc(Cl)cc3)C(=S)N2CCc2ccncc2)cc1 (stereo not given) | 0 | 0 | 13.1µM | ? | 0 | 0
SMILES | Shiga inhibitor | CHX counter | Pf growth 96h | Pf growth 48h | NS1 inh | Giardia FBPA inh
Cc1cc(C)n(CC(C)NC(=O)CCc2nnc(CCc3ccccc3)o2)n1 (stereo not given) | 0 | 0 | ? | 0 | 0 | 0
Cc1ccccc1C(=O)Nc1ccnn1C1CCN(Cc2ccc(CO)o2)CC1 | 0 | 0 | 0 | 0 | 0 | -
CN(C)CCN(C(=O)c1ccc(S(=O)(=O)N2CCCC2)cc1)c1nc2ccc(Br)cc2s1 | 57 | 30 | ? | ? | 0 | -
Cc1cccc(C(=O)N2CCN(CCNC(=O)C(=O)Nc3ccc(F)cc3)CC2)c1 | 0 | 0 | 0 | 0 | 0 | 0
CCN(CCCNc1ncnc2nc[nH]c12)c1cccc(C)c1 | 0 | 0 | 0 | 0 | 0 | 0
COc1ccc2c(c1OC)CN1CCc3cc4c(cc3[C@@H]1[C@@H]2O)OCO4 | 0 | 0 | 9.3µM | ? | 0 | 0

Bioassay records from PubChem BioAssay.
